# PubChem BioAssay AID504374 (National Center for Advancing Translational Sciences (NCATS), 2011)
# Values joined by “and” are separate entries in the source; they are usually repeats but may differ in a detail not shown here. Equal values may be shown once. In all, about 1,500 compounds went through this assay and about 100 (6.7%) were called active. Not shown: some 7% with an inconclusive outcome. The entries come from a sample that favours actives as a whole. A number with no mark means an inactive call. The call rests on the fitted dose curve; in most records, active means well fitted inhibition curve with a large enough effect; inconclusive means small, poorly fitted or top-dose-only effect, or effect the other way; inactive means flat fitted curve, though single readings scatter.
# Target: Runt-related transcription factor 1 (Homo sapiens) + Core-binding factor subunit beta (Homo sapiens) (UniProt Q01196+Q13951)
# Sequence (Q01196 whole entry, looked up): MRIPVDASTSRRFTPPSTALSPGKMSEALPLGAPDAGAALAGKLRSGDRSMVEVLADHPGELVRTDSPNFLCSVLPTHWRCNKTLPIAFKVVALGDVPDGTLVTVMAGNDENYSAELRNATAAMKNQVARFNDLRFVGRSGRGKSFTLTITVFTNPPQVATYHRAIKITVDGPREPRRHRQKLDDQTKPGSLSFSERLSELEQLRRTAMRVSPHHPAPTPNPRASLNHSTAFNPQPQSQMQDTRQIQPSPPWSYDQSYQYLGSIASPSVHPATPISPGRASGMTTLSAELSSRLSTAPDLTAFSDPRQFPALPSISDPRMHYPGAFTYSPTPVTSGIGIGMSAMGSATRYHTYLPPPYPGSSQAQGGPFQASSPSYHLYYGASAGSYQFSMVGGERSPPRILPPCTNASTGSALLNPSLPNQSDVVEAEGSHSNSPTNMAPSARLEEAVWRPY
# Sequence (Q13951 whole entry, looked up): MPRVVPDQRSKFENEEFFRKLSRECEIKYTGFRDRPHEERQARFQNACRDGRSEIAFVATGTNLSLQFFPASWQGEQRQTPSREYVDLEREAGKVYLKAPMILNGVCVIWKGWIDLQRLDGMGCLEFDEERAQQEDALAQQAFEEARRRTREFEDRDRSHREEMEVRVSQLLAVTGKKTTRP
# Assay: qHTS Assay for Compounds Blocking the Interaction Between CBF-beta and RUNX1 for the Treatment of Acute Myeloid Leukemia: Hit Validation; further: nearly all actives have a fitted effect of over 60% in size
# Settings: AlphaScreen CBFb-His/RUNX1-biotin binding; series mostly up to 59.8 µM; activity, negative = inhibition: at the top concentration
# Excerpt: NIH Chemical Genomics Center [NCGC]
# NIH Molecular Libraries Probe Production centers Network [MLPCN]
# Assay Submitter (PI): Paul Liu
# Core Binding Factor (CBF) abnormalities are associated with 20-25% of all acute myeloid leukemias (AML), of which 5-10% are further sub classified as acute myelomonocytic leukemia with eosinophilia, also known as M4Eo in the FAB classification scheme. This subtype of leukemia is usually associated with chromosome 16 inversion (p13:q22). Chromosome 16 inversion results in formation of the fusion oncogene CBFB-MYH11, which encodes the fusion protein CBF-beta-SMMHC.
# It has been hypothesized that the interference of CBF-beta and RUNX1 binding could have therapeutic implications for patients with CBF mediated leukemias. We developed a CBF-beta and RUNX1 binding assay in AlphaScreenTM format and optimized it for high throughput screening to search for inhibitors. The goal of this project is to screen MLPCN's compound collection (MLSMR) for identifying the inhibitors of the interaction between CBF-beta and RUNX1 proteins as research probes. If these probes work well in the animal models, the ultimate goal of this project is to development a new drug treatment for this disease.
# This assay can not be used to assess how apparent inhibitors interfere with protein binding, and whether inhibitors specifically bind to either protein. Disruption of this protein-protein interaction, through any mechanism, is the intended target activity.
# The present data set was run to confirm the activity of hits from the primary screen.
# NCGC Assay Protocol Summary:
# Step, Parameter, Description
# (1) Reagent, 3 uL CBFb-His/RUNX1-biotin mix incubated together for 20 minutes at room temperature (30 nM each)
# (2) Compound or control, 23 nL compound stock solution
# (3) Incubation, 15 minutes at Room temperature
# (4) Reagent, 1 uL 50 ng each of beads (Nickel beads and streptavidin beads)
# (5) Incubation, 90 minutes at Room temperature
# (6) Detection, Excitation=365 nm Emission=440 nm, Envision reader in AlphaScreenTM mode
# Keywords: MLSMR, MLPCN, NIH Roadmap, qHTS, NCGC, Core binding factor, CBF, CBF-beta, Acute myeloid leukemia
# On the % scale 0 is the no-effect control and ±100 the full control effect; potency means the concentration at half of the fitted maximal effect.
SMILES,Potency,"activity, negative = inhibition [%]"
O=c1c2ccccc2nc(Cc2cccc([N+](=O)[O-])c2)n1-c1ccc(O)cc1,–,-8.58
CNC(=O)Oc1ccc(N(C)C)cc1C(C)C,–,5.1
Cc1nc(SCc2c(Cl)cccc2Cl)nc(OC(=O)N(C)C)c1C,–,2.29
CCC(C)n1c(O)c(C=NCCc2ccccc2)c(=O)[nH]c1=S (stereo not drawn),–,-0.764
CCCC(=O)c1ccc(CP(=O)(OCC)OCC)o1,–,-2.26
CCC1(C(=O)c2ccc(C)cc2)C2c3ccccc3OC(=O)C21C(=O)O (stereo not drawn),–,95.8
CC(C)C(N)C(=O)OCCOCn1cnc2c(=O)[nH]c(N)nc21 (stereo not drawn),0.705 µM (active),–
O=c1[nH]c(=S)[nH]c(O)c1N=Nc1cccc(S(=O)(=O)N2CCOCC2)c1,–,1.13
CCCCCCn1c(O)c(/C=N/N2CCCCCC2)c(=O)[nH]c1=O,–,-0.075
CN(N=O)c1ccc(O)c(O)c1,1.26 µM (active),–
Cc1onc(-c2c(Cl)cccc2Cl)c1C(=O)Nc1ccc2c(C(F)(F)F)cc(=O)oc2c1,–,-2.82
CCC(=NCc1cc(OC)cc(OC)c1)c1c(O)n(C2CCCCC2)c(=O)[nH]c1=O,–,9.95
Cn1c(O)c(C=NCCN2CCN(C(=O)Nc3ccccc3)CC2)c(=O)n(C)c1=O,–,-4.64
O=C(O)COc1ccccc1/C=C1\C(=O)NC(=O)N(CCC2=CCCCC2)C1=O,–,-8.15
Cc1cccc(N2C(=O)NC(=O)/C(=C\c3ccc(N4CCOCC4)cc3)C2=O)c1,–,-4.52
CCCCc1ccc(C(=O)O)nc1,6.31 µM (active),–
CC[N+](C)(CC)CCC[n+]1c(-c2ccccc2)c2cc(N)ccc2c2ccc(N)cc21,1.12 µM (active),–
CC(C)OP(=O)(Oc1ccc(C(O)C(Cl)(Cl)Cl)cc1)OC(C)C (stereo not drawn),–,-0.79
CCCCn1c(O)c(/C=C2/C=CC=N2)c(=O)[nH]c1=O,–,-6.78
CCC(=NCc1cccnc1)c1c(O)n(-c2ccccc2C)c(=O)[nH]c1=O,–,0.638
O=C(OCC1O[C@@H](OC(=O)c2cc(O)c(O)c(O)c2)[C@@H](OC(=O)c2cc(O)c(O)c(O)c2)[C@@H](OC(=O)c2cc(O)c(O)c(O)c2)[C@@H]1OC(=O)c1cc(O)c(O)c(O)c1)c1cc(O)c(O)c(O)c1 (stereo partly drawn),0.0631 µM (active),–
CC(C)C[C@H]1C(=O)N2CCCC2[C@]2(O)O[C@](NC(=O)[C@@H]3C=C4c5cccc6[nH]cc(c56)CC4N(C)C3)(C(C)C)C(=O)N12 (stereo partly drawn),7.91 µM (active) and 7.05 µM (active),–
CCCCn1c(O)c(/C=N/N2CCOCC2)c(=O)[nH]c1=S,–,-5.68
CCOC(=O)[C@]1(C#N)[C@@H]2C=CC(C(N)=O)=CN2[C@@H](C(N)=O)[C@@H]1c1ccc(F)cc1,–,-22
CC(C)[C@H]1C(=O)N2CCC[C@H]2[C@]2(O)O[C@](NC(=O)[C@@H]3C=C4c5cccc6[nH]cc(c56)C[C@H]4N(C)C3)(C(C)C)C(=O)N12,6.87 µM (active),–

SMILES,Potency,"activity, negative = inhibition [%]"
CC(=O)Nc1ccc([As](=O)(O)c2ccc([N+](=O)[O-])cc2)cc1,–,-7.13
CCn1c(O)c(C=NCCN2CCOCC2)c(=O)[nH]c1=S,–,6.3
CC(C)(C)n1cc(C(=O)c2ccccc2)cc1-c1ccccc1,–,-0.565
C/C=C/CC1(CC)C(=O)NC(=S)NC1=O,–,-1.71
Cn1c(O)c(C(=Nc2ccc(F)cc2)c2ccccc2)c(=O)n(C)c1=O,–,-2.33
CCC(=Nc1cccc(C(F)(F)F)c1)c1c(O)n(C)c(=O)n(C)c1=O,–,2.46
Cn1c(O)c(/C=N/N2CCOCC2)c(=O)[nH]c1=S,–,21.1
CC(C)[C@@]1(NC(=O)[C@H]2CC3c4cccc5[nH]cc(c45)C[C@H]3N(C)C2)O[C@@]2(O)C3CCCN3C(=O)[C@@H](Cc3ccccc3)N2C1=O (stereo partly drawn),25 µM (active),–
CCn1nc(-c2ccccc2)nc2c(=O)n(C)c(=O)nc1-2,1.12 µM (active),–
COc1cc(CN=Cc2c(O)n(C(C)(C)C)c(=O)[nH]c2=O)cc(OC)c1,–,1.63
CN(N=O)c1cc(O)ccc1O,–,1.25
O=C(O)CCCCC1SCC2NC(=O)NC21 (stereo not drawn),0.0562 µM (active),–
CNC(=O)O/N=C(\C)Cc1nnn(-c2cc(C)on2)n1,–,-1.93
CCOP(=O)(Cc1cc(C(C)=O)c(C)o1)OCC,–,-7.07
C=CCn1c(O)c(C(C)=NCC2CCCO2)c(=O)[nH]c1=O (stereo not drawn),–,1.56
CC[n+]1c(-c2ccccc2)c2cc(N)ccc2c2ccc(N)cc21,0.499 µM (active),–
N=Cc1c(O)n(-c2ccccc2)c(=O)n(-c2ccccc2)c1=O,–,-3.79
O=C1/C(=C\c2cccnc2)N2CCC1CC2,–,-7.07
O=c1[nH]c(=S)[nH]c(O)c1/C=N/N1CCOCC1,–,0.395
CCN1CCN(c2nc([N+](=O)[O-])nn2C)CC1,–,-0.501
COP(=O)(Cc1ccc(C#N)o1)OC,–,-0.622
Clc1ccccc1CN1CCN(c2cccc3[nH]ccc23)CC1,–,-13.4
CC1CN=C(Nc2ccc(F)c(Cl)c2)S1 (stereo not drawn),–,-8.96
O=C1C=CC(=O)c2c(O)cccc21,4.47 µM (active),–
COCc1cc(OC(=O)N(C)C)nc(-c2ccc(C)c(Cl)c2)n1,–,-1.64

SMILES,Potency,"activity, negative = inhibition [%]"
Cc1cc(OC(=O)N(C)C)nc2c1c(C)nn2C,–,-3.55
CCCC(=O)c1cc(CP(=O)(OCC)OCC)oc1C,–,-4.76
C[C@H]1CC[C@H]2NCCN[C@H]2C1,–,4.76
CCCCNC(=O)Oc1c(Br)cc2sc(=O)oc2c1Br,6.12 µM (active),–
Cc1ccc(-n2c(O)c(C=N)c(=O)n(-c3ccc(C)cc3)c2=O)cc1,–,-1.55
COc1cccc(C(=O)N2CCC3(CC2)OCCO3)c1,–,2.46
CN1CCN(c2nc(N)cc(=O)[nH]2)CC1,–,-5.72
COCc1cc(OC(=O)N(C)C)nc(-c2ccccc2)n1,–,0.677
O=c1[nH]c(=S)n(-c2ccc(F)cc2)c(O)c1/C=N/N1CCOCC1,–,1.42
CN1C(=O)C(=Cc2cccnc2)C(=O)N(C)C1=O,–,-6.91
NC(Cc1cc(O)c(O)cc1O)C(=O)O (stereo not drawn),2.51 µM (active),–
CC(=O)CC(c1ccccc1[N+](=O)[O-])c1c(O)c2ccccc2oc1=O (stereo not drawn),–,-0.958
CCCCCCn1c(O)c(C=Nc2ccccc2N2CCOCC2)c(=O)[nH]c1=S,–,0.654
COc1ccc(CN2C(=O)NC(=O)/C(=C/c3ccc(OC)c(OC)c3OC)C2=O)cc1,–,9.53
Cc1cccc(-n2c(O)c(/C=N/Nc3nc4c(c(=O)n(C)c(=O)n4C)n3C)c(=O)[nH]c2=S)c1,0.891 µM (active),–
CCC(=NCc1ccco1)c1c(O)n(-c2ccccc2C)c(=O)[nH]c1=O,–,-0.548
Cn1c(O)c(C(=Nc2ccc(F)cc2)c2ccccc2Cl)c(=O)n(C)c1=O,–,-4.1
CCCCn1c(O)c(C(CC)=NCCCn2ccnc2)c(=O)[nH]c1=O,–,-3.48
Cc1cc(OC(=O)N(C)C)nc(-c2ccc(C)c(Cl)c2)n1,–,-1.54
CCN1CCc2ccccc2C1,–,-0.241
Cc1cc(C(=O)Nc2ccccc2)nn1C(C)(C)C,–,2.7
C=CCn1c(O)c(C(C)=Nc2ccc3c(c2)CCC3)c(=O)[nH]c1=O,–,-1.69
CCOC(=O)C(O)(c1ccc(NC(=O)c2ccc(Cl)c(Cl)c2)cc1)C(F)(F)F (stereo not drawn),–,5.28
